Assay results taken from PubChem BioAssay (NCI).
About 83,000 compounds went through this panel and 20% of them were active in at least one assay; those are over-represented in the sample as a whole.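 How to read the values: 0–100, growth inhibition (40 = 60% inhibited); 0, no net growth; -100 to 0, cell death (-40 = 40% of starting cells died; -100 = all dead).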 Unmarked numbers belong to inactive results. Active and inactive are the calls of the source. How the source made its calls: active means growth percent below 10; inactive means the rest.

How the values were obtained:
Experiment in all cases: NCI-60 one-dose screen, 48 h (100 = growth as untreated, 0 = no growth, -100 = all killed)
Details in all cases: 10 µM unless noted
HCT-15 colon = tested on: HCT-15 colon
HT29 colon = tested on: HT29 colon
SNB-75 CNS = tested on: SNB-75 CNS
SNB-19 CNS = tested on: SNB-19 CNS
U251 CNS = tested on: U251 CNS
PC-3 prostate = tested on: PC-3 prostate
SK-MEL-5 melanoma = tested on: SK-MEL-5 melanoma
UACC-62 melanoma = tested on: UACC-62 melanoma
LOX IMVI melanoma = tested on: LOX IMVI melanoma
SK-MEL-28 melanoma = tested on: SK-MEL-28 melanoma
EKVX NSCLC = tested on: EKVX NSCLC
SN12C renal = tested on: SN12C renal
UO-31 renal = tested on: UO-31 renal
TK-10 renal = tested on: TK-10 renal
ACHN renal = tested on: ACHN renal
CAKI-1 renal = tested on: CAKI-1 renal
A498 renal = tested on: A498 renal
CCRF-CEM leukemia = tested on: CCRF-CEM leukemia
MOLT-4 leukemia = tested on: MOLT-4 leukemia

Compound	growth (HCT-15 colon)	growth (HT29 colon)	growth (SNB-75 CNS)	growth (SNB-19 CNS)	growth (U251 CNS)	growth (PC-3 prostate)	growth (SK-MEL-5 melanoma)	growth (UACC-62 melanoma)	growth (LOX IMVI melanoma)	growth (SK-MEL-28 melanoma)	growth (EKVX NSCLC)	growth (SN12C renal)	growth (UO-31 renal)	growth (TK-10 renal)	growth (ACHN renal)	growth (CAKI-1 renal)	growth (A498 renal)	growth (CCRF-CEM leukemia)	growth (MOLT-4 leukemia)
COc1cccc2cc(-c3nc(C4CCC(C(=O)O)CC4)n4ncnc(N)c34)[nH]c12 (stereo not given)	16.4%	14.3%	-43.1% (active)	15.7%	9.1% (active)	13.3%	-28.7% (active)	-32.2% (active)	-4.84% (active)	-9.6% (active)	11.6%	14%	-12.4% (active)	-22.3% (active)	4.68% (active)	-22.7% (active)	-50.6% (active)	9.93% (active)	15.2%
CN(C)C/C=C/C(=O)Nc1cc2c(Nc3ccc(F)c(Cl)c3)ncnc2cc1O[C@H]1CCOC1	-6.21% (active)	-2.13% (active)	-1.97% (active)	8.32% (active)	-3.99% (active)	5.5% (active)	-81.4% (active)	-42.3% (active)	-73.5% (active)	-57.5% (active)	4.87% (active)	3.6% (active)	12.2%	-10.4% (active)	-84.9% (active)	5.36% (active)	-40.4% (active)	6.13% (active)	-13.5% (active)
Cn1c(=O)c(F)c(Nc2ccc(I)cc2F)c2c(=O)n(C[C@@H](O)CO)cnc21	54.6%	7.51% (active)	62.7%	42.6%	31.4%	68.4%	36.3%	0.259% (active)	15.3%	0.0364% (active)	46.6%	40.1%	22.8%	41.2%	50.7%	41.7%	-30.7% (active)	66.8%	73.7%
COc1cc(NCCCN)c2ncccc2c1	100%	75.6%	87.5%	87.5%	83.2%	82.2%	81.5%	86.8%	61.8%	83.4%	105%	84.7%	63.4%	84.8%	97.2%	97.2%	56.9%	92.5%	91.5%
c1cc(OCCN2CCCCC2)cc(-c2n[nH]c3ccc(-c4ncn[nH]4)cc23)c1	79.7%	21%	46.1%	86.2%	84%	86.9%	43.4%	31.9%	30.8%	46.5%	76.7%	68.2%	25.1%	74.5%	62.7%	26.6%	71%	84.9%	27%
NC(=O)Nc1cc(-c2cccc(F)c2)sc1C(=O)N[C@H]1CCCNC1	-10.6% (active)	-24% (active)	-89.8% (active)	-26.7% (active)	-62% (active)	16.2%	-27.5% (active)	-21.1% (active)	-75.2% (active)	14.2%	4.42% (active)	-5.05% (active)	-95.4% (active)	-66.3% (active)	3.94% (active)	-82.3% (active)	-83.7% (active)	4.63% (active)	2.79% (active)
Cc1cc(C)n(CC(=O)Nc2ccc(-c3nc4ccccc4s3)cc2)n1	105%	108%	101%	99.8%	89.7%	86.8%	96.4%	95.3%	97.7%	109%	108%	102%	83.8%	106%	114%	102%	94.6%	98.5%	84%
Cc1cc(C(O)CN(C)C)cc2c1ccc1cc(C(C)C)ccc12 (stereo not given)	-38.7% (active)	-65.1% (active)	-63.5% (active)	59%	-48.8% (active)	48.6%	-93.1% (active)	-81.2% (active)	-100% (active)	-100% (active)	84.5%	62.6%	26.4%	-62.1% (active)	-28.6% (active)	8.02% (active)	76.8%	3.14% (active)	-29.5% (active)
Cn1ccnc1C(=O)/C=C/c1ccc(CC(=O)Nc2ccc(C(F)(F)F)cc2)cc1	-18.7% (active)	-2.78% (active)	0.358% (active)	4.97% (active)	-20% (active)	13.8%	56.9%	27.9%	-49.4% (active)	77.8%	14.9%	10% (active)	22.1%	32.6%	27.9%	33.5%	64.5%	8.58% (active)	-7.88% (active)
O=C(c1ccc(F)c(F)c1Nc1ccc(I)cc1F)N1CC(O)([C@@H]2CCCCN2)C1	25.6%	-18.5% (active)	21.7%	36.4%	15.3%	38.6%	-92.9% (active)	-5.75% (active)	-84.1% (active)	-1.76% (active)	24.4%	34%	-9.6% (active)	11.6%	18.2%	21.9%	-71.2% (active)	39.7%	4.19% (active)
COC(=O)[C@@H](NC(=O)[C@@H](OC)[C@@H]1Cc2cc3cc(OC4CC(OC5CC(O)C(O)C(C)O5)C(O)C(C)O4)c(C)c(O)c3c(O)c2C(=O)[C@H]1OC1CC(OC2CC(OC3CC(C)(O)C(O)C(C)O3)C(O)C(C)O2)C(O)C(C)O1)C(C)C (stereo not given in full)	23.9%	6.32% (active)	-24.3% (active)	8.43% (active)	-28.1% (active)	18.8%	-74.3% (active)	-65.1% (active)	-76.2% (active)	-1.86% (active)	25.3%	13.2%	7.39% (active)	21.7%	0.317% (active)	20%	-83.2% (active)	7.92% (active)	1.35% (active)
O=C(Nc1nc2cccc(-c3ccc(CN4CCS(=O)(=O)CC4)cc3)n2n1)C1CC1	94.7%	65.4%	90.3%	48%	65.3%	76.9%	74.6%	87.6%	60.4%	90.2%	106%	76.8%	75.3%	66.3%	93.6%	88.4%	60.8%	30.9%	41%
CC(C)(C)c1ccc(Cn2cc(CSc3nc4ccccc4s3)nn2)cc1	99.7%	99.6%	94%	89.8%	93.3%	96.1%	106%	88.4%	103%	96.4%	98.3%	90.8%	65.2%	88.7%	97.2%	82.9%	87%	95%	95.7%
CCOC(=O)c1sc(NC(=O)COc2ccc(/C=C3\Cc4ccc(Cl)cc4C3=O)cc2)nc1C	120%	116%	95.8%	102%	99.2%	97%	106%	93.4%	97.9%	127%	111%	102%	-77.3% (active)	149%	102%	96.1%	143%	101%	60.6%
CC(=O)NCC(=O)N1[C@@H]2CC[C@H]1c1ccc(Nc3ncc(C(F)(F)F)c(NC4CCC4)n3)cc12	26.8% [2.5 µM]	14.1% [2.5 µM]	19.7% [2.5 µM]	73.9% [2.5 µM]	56.2% [2.5 µM]	57.2% [2.5 µM]	58.1% [2.5 µM]	56.3% [2.5 µM]	22% [2.5 µM]	70.8% [2.5 µM]	69.1% [2.5 µM]	37.8% [2.5 µM]	2.84% [2.5 µM] (active)	43.7% [2.5 µM]	38.6% [2.5 µM]	20.5% [2.5 µM]	14.7% [2.5 µM]	40.2% [2.5 µM]	20% [2.5 µM]
